This note sets out measurements from the supplement of paper PMC8726507.

The structures appear in SMILES notation. Unmarked numbers belong to inactive results.

The subject of one test is Plasmodium falciparum NF54-HGL (transmission to Anopheles stephensi). Briefly: percentage of barcode signal found in uninfected mosquitoes (transmission-blocking activity); higher = stronger blocking of transmission to mosquito, active = 80 or more. The following applies: 10 µM; gametocyte preincubation time 24 h; readout time post-feed 8 days. On the procedure: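 The mixture was fed to Anopheles stephensi in 96-well plates as blood meals tagged with DNA-barcoded Asaia bacteria. Eight days later, mosquitoes were classed infected or uninfected by luminescence (mean + 5 SD of unfed controls). Barcodes were quantified by Luminex MagPlex-TAG in the pooled uninfected and infected Asaia cultures, background-corrected, and the score is % of barcode signal in uninfected mosquitoes = 100*Iu/(Iu+Ii).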
With `Cc1ccc2cc(C3NC(=O)c4ccccc4N3)c(Cl)nc2c1` (configuration not stated), the “percentage of barcode signal found in uninfected mosquitoes” value (from here on “percentage of barcode signal found”) is 71.8%.

As to `COc1ccc(-c2onc(C(F)(F)F)c2-c2ccc(Cl)cc2)c(O)c1`, the “percentage of barcode signal found” value is 25.2%.

Consider `COc1ccc(OC)c(NCc2ccc3nc(N)nc(N)c3c2Cl)c1`, for which the “percentage of barcode signal found” value was 94.7% (active).

Regarding `CC(C)(C)c1cc(C(=O)Nc2cccnc2)cc(C(=O)Nc2cccnc2)c1`, the “percentage of barcode signal found” value was 41.8%.

For `N#Cc1ccc(-c2ccc(OCC(N)=O)cc2)cc1`, the “percentage of barcode signal found” value is -1.66%.

`Cc1cccc(Cn2ccc(NC(=O)c3ccc4c(c3)OCO4)n2)c1`: the “percentage of barcode signal found” value is 42.9%.

For `COCC(C)NC(=O)CSc1ncnc2sc(-c3ccccc3)cc12` (configuration not stated), the “percentage of barcode signal found” value is 47.4%.

Turning to `CN1CCN(c2nccc3nc(-c4ccc(F)c(F)c4)[nH]c23)CC1`, the “percentage of barcode signal found” value was 97.2% (active).

Take `Cc1ncc(-c2ccnc(Nc3ccc(S(C)(=O)=O)cc3)n2)n1C(C)C`: the “percentage of barcode signal found” value is 82.6% (active).

Turning to `N=C(N)c1ccc(OCCCCCOc2ccc(C(=N)N)cc2)cc1`, the “percentage of barcode signal found” value is 77.2%.

In the case of `Cc1cccc(NC(=O)c2cc(S(=O)(=O)N(C)c3ccc(F)cc3)ccc2Cl)n1`, the “percentage of barcode signal found” value is 46.1%.

Turning to `O=C(c1[nH]nc2c1CCCC2)N1CCN(Cc2ccc3c(c2)OCO3)CC1`, the “percentage of barcode signal found” value was 9.05%.

`CS(=O)(=O)c1cccc(-c2cnc3[nH]cc(-c4ccc(CCC(=O)O)cc4)c3c2)c1`: the “percentage of barcode signal found” value was 29.9%.

On to `Nc1ncnc2c1c(Cc1cccc3ccccc13)nn2CC1CCNCC1`, for which the “percentage of barcode signal found” value was 74.2%.

As to `CS(=O)(=O)c1ccccc1C(=O)N(Cc1ccccc1)c1ccccc1`, the “percentage of barcode signal found” value was 5.09%.

Turning to `CC(C(=O)Nc1ccc2oc(-c3ccncc3)nc2c1)c1ccccc1` (configuration not stated), the “percentage of barcode signal found” value is -6.05%.

`N#Cc1nc(-c2ccccc2F)oc1NCCc1ccccc1`: the “percentage of barcode signal found” value was 1.26%.

Staying with this test, now noted: 20 µM; gametocyte preincubation time 24 h; readout time post-feed 8 days.
With `NS(=O)(=O)c1cccc(-c2ccc3ncc(N4CCOCC4)nc3c2)c1`, the “percentage of barcode signal found” value is 64.7%.

Take `CCc1ccccc1-n1c(C)cn2c3c(=O)n(C(C(=O)OC)C(C)C)c(=O)n(C)c3nc12` (configuration not stated): the “percentage of barcode signal found” value is 54.1%.

Take `O=C(Nc1cccc(-c2ccc(NCCCN3CCCC3)nc2)c1)c1ccccc1`: the “percentage of barcode signal found” value is 29.8%.

For the compound `C[C@@H]1[C@H](O)[C@@H](C)/C=C/C=C/C=C/C=C/C=C/C=C/C=C/[C@H](O[C@@H]2O[C@H](C)[C@@H](O)[C@H](N)[C@@H]2O)C[C@@H]2O[C@](O)(C[C@@H](O)C[C@@H](O)[C@H](O)CC[C@@H](O)C[C@@H](O)CC(=O)O[C@H]1C)C[C@H](O)[C@H]2C(=O)O`, the “percentage of barcode signal found” value is -1.39%.

Take `CCN(CC)S(=O)(=O)c1ccc(C(=O)Nc2cc(C)nn2-c2nc(C)c(C)c(=O)[nH]2)cc1`: the “percentage of barcode signal found” value is 66.7%.

As to `NCC(c1cccs1)S(=O)(=O)c1ccccc1` (configuration not stated), the “percentage of barcode signal found” value is 17.5%.

Regarding `Cc1nn(C(=O)Nc2cccc(C(F)(F)F)c2)c(C)c1Sc1ncccn1`, the “percentage of barcode signal found” value was 2.49%.

Consider `COc1ccc(C(=N)N)cc1-c1cn(-c2ccc(C(=N)N)cc2)nn1`, for which the “percentage of barcode signal found” value is 2.56%.

Regarding `COc1ccc(-c2nnc3ccc(-c4cccc(C(C)C)c4)cn23)cc1OC`, the “percentage of barcode signal found” value is 47.3%.

Consider `CCOc1ccc(-c2nc(CNCCc3ccc(F)cc3)cs2)cc1`, for which the “percentage of barcode signal found” value was 41.8%.

In the case of `Nc1ccc2ncnc(Nc3ccc(OCc4cccc(F)c4)c(Cl)c3)c2c1`, the “percentage of barcode signal found” value is 17.8%.

Take `C[C@H]1COc2c(N3CCN(C)CC3)c(F)cc3c(=O)c(C(=O)O)cn1c23`: the “percentage of barcode signal found” value was -1.12%.

Consider `FC(F)(F)c1ccc(N(c2cccnc2)C2CCN(c3ccc(C(F)(F)F)cn3)CC2)cc1`, for which the “percentage of barcode signal found” value is 27.4%.

For the compound `Cc1cc(C)n(-c2ccc(NC(=O)C3CCN(Cc4cnc(C)s4)CC3)cc2)n1`, the “percentage of barcode signal found” value was 1.19%.

`CC(C)(C)c1cc(C(=O)N2CCN(c3nccnc3C#N)CC2)n(Cc2ccccc2)n1`: the “percentage of barcode signal found” value was 33.5%.

On to `N=C(N)Nc1ccc(-c2ccc(-c3ccc(NC(=N)N)cc3Cl)o2)c(Cl)c1`, for which the “percentage of barcode signal found” value was 39.3%.

`O=C(NCCN1CCCC1)c1cc(NCCN2CCOCC2)nc2ccc(Cl)cc12`: the “percentage of barcode signal found” value was 88% (active).

`Nc1ncc(-c2cn[nH]c2)cc1-c1nc2cc(Cl)cnc2[nH]1`: the “percentage of barcode signal found” value was 48.9%.

Consider `CCN(CC)CCCN1CCN(C(=O)c2cccc(-c3noc(C(F)(F)F)n3)c2)CC1`, for which the “percentage of barcode signal found” value was 64.3%.

On to `O=C(Nc1ccc(C(F)(F)F)c(C(F)(F)F)c1)c1cc(Cl)ccc1O`, for which the “percentage of barcode signal found” value was 69.4%.
